Inconclusive results are not listed. Values without a mark were called inactive. Activity calls are given as the source filed them. The call rests on the fitted dose curve; in most records, active means well fitted inhibition curve with a large enough effect; inconclusive means small, poorly fitted or top-dose-only effect; inactive means flat fitted curve, though single readings scatter.
Tested on: DFO2036
Experiment: qHTS profiling for inhibitors of Plasmodium falciparum proliferation (AID 504749); further: nearly all actives have a fitted effect of over 60% in size;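 on activity, negative = inhibition: 0% = DMSO vehicle and full inhibition = artemisinin control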
Conditions: P. falciparum in erythrocytes, SYBR Green DNA, 72 h; series mostly up to 28.7 µM; activity, negative = inhibition: at the top concentration
Summary of the method: (§1)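 Quantitative HTS: compounds pinned into medium, infected erythrocytes added (0.3% parasitemia, 2.5% hematocrit), 72 h culture at 37 C under 5% CO2. Saponin/Triton lysis with SYBR Green I, overnight RT, then fluorescence read.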
Potency means the concentration at half of the fitted maximal effect.

Compound	activity, negative = inhibition	Potency
CC(C)=CCOc1ccc(/C=C/C(=O)c2ccc(OCC=C(C)C)cc2OCC(=O)O)cc1	6.7%	–
CN1CCN(C2=Nc3cc(F)ccc3Cc3ccccc32)CC1	-13.1%	–
Cc1ccc2c(Br)cc(Br)c(O)c2n1	–	10 µM (active)
CC(=O)O[C@H]1C[C@@H]2CC[C@@H]3[C@H](CC[C@@]4(C)[C@H]3C[C@H]([N+]3(C)CCCCC3)[C@@H]4OC(C)=O)[C@@]2(C)C[C@@H]1N1CCCCC1	-28.1%	–
CN(C)CCOC(c1ccc(Cl)cc1)c1ccccn1 (centres undefined)	-24.3%	–
COc1cc(O)c(C(=O)c2ccccc2)cc1S(=O)(=O)O	-24.6%	–
COc1ccc(C(=O)c2ccccc2)c(O)c1	-22.7%	–
CCN(CC)CCOC(=O)C1(c2ccccc2)CCCC1	-72.2%	–
NC(=O)C1(N2CCCCC2)CCN(CCCC(=O)c2ccc(F)cc2)CC1	-13.2%	–
O=C(NC1CCN(CCc2c[nH]c3ccccc23)CC1)c1ccccc1	-24%	–
CCC(C(=O)OCCOCCN(CC)CC)c1ccccc1 (centres undefined)	-20.6%	–
C[N+]1(C)CCC(=C(c2ccccc2)c2ccccc2)CC1	-12.9% [at 12.8 µM]	–
CN1CCN(C2=Nc3ccccc3Sc3ccc(Cl)cc32)CC1	-15.6%	–
O=[N+]([O-])c1cccc(S(=O)(=O)NCCNS(=O)(=O)c2cccc([N+](=O)[O-])c2)c1	-23.7%	–
CCCCCCCCCCCCOCCOCCOCCOCCOCCOCCOCCOCCOCCO	-29.4%	–
C#C[C@]1(OC(C)=O)CC[C@H]2[C@@H]3CCC4=C/C(=N/O)CC[C@@H]4[C@H]3CC[C@@]21CC	5.2%	–

Tested on: DIV14
Experiment: as above
Conditions: P. falciparum in erythrocytes, SYBR Green DNA, 72 h; series mostly up to 28.7 µM; activity, negative = inhibition: at the top concentration
Summary of the method: as §1

Compound	Potency	activity, negative = inhibition
CC(C)(C)CC(C)(C)c1ccc(O)c(-n2nc3ccccc3n2)c1	13.5 µM (active)	–
CC[N+](C)(CC)CCOC(=O)C(O)(c1ccccc1)C1CCCCC1 (centres undefined)	–	-17.8%
CNCCCCOc1ccccc1Cc1ccccc1	3.79 µM (active)	–
CN1CCN(c2cc3c(cc2F)c(=O)c(C(=O)O)cn3-c2ccc(F)cc2)CC1	–	-0.859%
Oc1c(Cl)cc(Cl)c(Cl)c1Cc1c(O)c(Cl)cc(Cl)c1Cl	10.7 µM (active)	–
CCOCCn1c(N2CCCN(C)CC2)nc2ccccc21	7.57 µM (active)	–
COC(=O)C(c1ccccc1Cl)N1CCc2sccc2C1 (centres undefined)	–	-29.1%
CCN(CC)CCOc1ccc2c(c1)C(=O)c1cc(OCCN(CC)CC)ccc1-2	13.5 µM (active)	–
NC1CCN(c2nc3c(cc2F)c(=O)c(C(=O)O)cn3-c2ccc(F)cc2F)C1 (centres undefined)	–	-14.4%
CN1CCN(c2c(F)cc3c(=O)c(C(=O)O)cn4c3c2SCC4)CC1	–	-9.8%
CCN(CC)CCOc1ccccc1C(=O)CCc1ccccc1	6.75 µM (active)	–
CC(C)(Cc1c[nH]c2ccccc12)NCC(O)COc1ccccc1C#N (centres undefined)	8.49 µM (active)	–
O=C(CN1CCN(Cc2ccc3c(c2)OCO3)CC1)N1c2ccccc2Sc2ccccc21	12 µM (active)	–
